SMN2 splice enh – enhancers of SMN2 splice variant expression; HEK293 SMN2-luciferase splicing reporter, luminescence, 30-36 h; AID 1458; 2.8% of 210,000 active; Potency, µM (highest dose often 46.1 µM), inactives show at the highest dose activity change, positive = activation, usual class: activators; further: % of control where 0% means no effect; nearly all actives have a fitted effect of over 55% in size
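HEK293 cells carry an SMN2 minigene-luciferase reporter in which exon 7 inclusion puts luciferase in frame. Cells were seeded at 2000 cells/well, attached for 10-12 hours, then exposed to compounds for 30-36 hours at 37C before ONE-Glo luminescence.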
NPC1 promoter act – activates the NPC1 promoter; AID 485313; Potency, µM (doses to about 9.22 µM), for the others: at the highest dose activation, hits mostly activators; 2.4% of 320,000 active; Huh7 NPC1 promoter luciferase reporter, 24 h; further: % of control where 0% means no effect; nearly all actives have a fitted effect of over 60% in size
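Quantitative HTS used a cell-based reporter: Huh7 cells stably bearing the NPC1 promoter upstream of luciferase were treated with compounds for 24 h, and promoter activation was read as luminescence.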
FLuc counter – firefly luciferase modulation, counter-screen for miR-21 project | AID 588342 | 6.9% of 360,000 active | P08659 | purified FLuc, Km substrates, luminescence inhibition | Potency, µM (highest dose often 57.5 µM), for the others: at the top dose activity change, negative = inhibition, actives largely listed as inhibitors;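 further: plate controls were vehicle for no effect and reference inhibitor for full effect; nearly all actives have a fitted effect of over 55% in size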
Target sequence (P08659 whole entry, looked up): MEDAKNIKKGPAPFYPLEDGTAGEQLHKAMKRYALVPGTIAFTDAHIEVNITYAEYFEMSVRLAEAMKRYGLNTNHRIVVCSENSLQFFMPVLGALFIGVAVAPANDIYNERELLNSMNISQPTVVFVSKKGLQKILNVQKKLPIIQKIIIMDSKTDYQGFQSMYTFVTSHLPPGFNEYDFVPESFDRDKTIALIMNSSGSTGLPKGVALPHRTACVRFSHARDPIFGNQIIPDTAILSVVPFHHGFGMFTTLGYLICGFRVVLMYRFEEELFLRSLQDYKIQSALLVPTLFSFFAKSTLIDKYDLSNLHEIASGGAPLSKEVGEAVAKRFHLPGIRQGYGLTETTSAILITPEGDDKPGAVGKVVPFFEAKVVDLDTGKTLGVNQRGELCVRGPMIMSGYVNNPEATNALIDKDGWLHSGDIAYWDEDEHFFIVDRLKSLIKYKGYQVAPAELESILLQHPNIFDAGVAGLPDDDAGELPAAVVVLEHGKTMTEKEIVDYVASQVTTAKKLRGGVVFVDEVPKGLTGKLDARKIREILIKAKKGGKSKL
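Biochemical qHTS of compounds, final roughly 60 µM downward over six points, against 10 nM purified firefly luciferase using Km concentrations of substrates (10 uM D-luciferin, 10 uM ATP) in Tris acetate pH 7.5 buffer; luminescence output.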
ELG1 genotoxic – genotoxicity induction in ELG1-luciferase HEK293T cells; Potency, µM (doses to about 46 µM), without a hit: top-dose activity change, positive = activation, hits mostly activators; 1.3% of 330,000 active; HEK293T ELG1-luciferase reporter, luminescence, 16 h; further: % of control where 0% means no effect; nearly all actives have a fitted effect of over 60% in size
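Genotoxicity was scored as increased ELG1-luciferase reporter signal, measured by ONE-Glo luminescence (30 min, room temperature). Compound or vehicle exposure of the HEK293T reporter cells lasted 16 hr at 37°C.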
Rab9 promoter act – Rab9 promoter activation; Huh7 Rab9 promoter-luciferase reporter, luminescence, 24 h; Potency, µM (series often up to 9.22 µM), for inactives: at the highest dose activation, negative = inhibition, actives largely listed as activators; 2.8% of 320,000 active; AID 485297; further: % of control where 0% means no effect; nearly all actives have a fitted effect of over 60% in size
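Huh7 cells stably carrying a Rab9 promoter-luciferase reporter, 1500 cells per well in OP-MEM I with 10% FBS, treated with compound 24 hours at 37C. Luciferase activity read by luminescence after 10 minutes with Amplite reagent.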
p53 reactivator – mutant p53 re-activation in reporter cells; H1299 p53-A138V BP100-luciferase reporter, luminescence, 24 h; Potency, µM (highest dose often 92.2 µM), for the others: at the top dose activity change, positive = activation, usual class: activators; 0.063% of 320,000 active; further: % of control where 0% means no effect; nearly all actives have a fitted effect of over 45% in size
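p53-null H1299 cells stably carrying temperature-sensitive p53-A138V and a BP100-luciferase reporter were pinned with compounds (4-point, 1:5 series) and held 24 hrs at 37 deg C. Luminescence was read 10 min after detection reagent.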
* marks the source's active call; other numbers are inactive results; u = inconclusive; x = no result shown; [ ] = remark or other dose. This is a sample that favours compounds with a hit; in the whole collection about 7.4% have one here. The call rests on the fitted dose curve; in most records, active means well fitted curve in the direction sought with a large enough effect; inconclusive means small, poorly fitted or top-dose-only effect, or another doubt; inactive means no such curve, though single readings can be large; an effect the other way counts as inactive or inconclusive. Potency means the concentration at half of the fitted maximal effect.

SMILES	SMN2 splice enh	NPC1 promoter act	FLuc counter	ELG1 genotoxic	Rab9 promoter act	p53 reactivator
O=C(COc1ccccc1Cl)c1ccc2c(c1)CCCC2	14µM*	u	11µM*	u	3.5µM*	u
Cn1ncc([N+](=O)[O-])c1C(=O)Nc1ccc2c(c1)OCCO2	-11%	0%	u	9%	2%	13%
CC1=NN(c2ccccc2)C(=O)/C1=C\c1cn(C)c2ccccc12	-3%	-17%	9.5µM*	2%	2%	-1%
CN(C)c1ccc(/C=C/C(=O)c2c(O)c3ccccc3oc2=O)cc1	x	24%	21µM*	10%	u	11%
CCOc1ccc(N=Cc2ccc3ccccc3c2)cc1	x	12%	0.76µM*	0%	-2%	x
CNC(=O)c1sc(-c2ccccc2)nc1C	0%	26%	u	u	13%	9%
Cc1cc(C)n(-c2ccc([N+](=O)[O-])cc2-c2nn[nH]n2)n1	-15%	-1%	-10%	2%	-4%	1%
CCC(=O)Nc1ccc2nc(SCCOc3ccc(C)cc3)sc2c1	x	x	-1%	x	x	x
CCOc1ccc(Nc2nc(C)c(NC(=O)c3cccc(F)c3)c(Nc3ccc(OCC)cc3)n2)cc1	10%	x	3%	x	x	x
Clc1ccc(Sc2cnc3ccccc3n2)cc1	-6%	x	15µM*	x	x	x
O=C(CSc1nnc2ccccn12)c1ccc2c(c1)OCCO2	11µM*	1.1µM*	4.8µM*	2.9µM*	1µM*	u
Cc1cc(C)c(Cn2cnc(-c3ccc([N+](=O)[O-])cc3)c2)c(C)c1	-25%	-17%	3%	-11%	-19%	-3%
O=C(N/N=C/C(Cl)=C/c1ccccc1)c1ccncc1	9%	-2%	17µM*	4%	11%	29%
COc1cc(NC(=O)Cc2ccccc2)ccc1NC(=O)c1ccccc1	x	2%	9%	-4%	-1%	-13%
Cc1ccc(C)c(N2CCN(C(=O)C3CCN(Cc4nc(-c5cccc(Cl)c5)oc4C)CC3)CC2)c1	8%	x	-19%	x	x	x
CCOc1ccccc1-c1nc(-c2ccncc2)no1	-5%	x	-19%	x	x	x
O=C(Nc1ccccc1Cl)c1cccc(COc2cc(Cl)ccc2Cl)c1	6.3µM*	2.2µM*	u	u	4µM*	19%
Cc1cc(=O)[nH]c2cc3oc4ccccc4c3cc12	-14%[9.22 µM]	x	x	x	x	x
CCOc1ccc(N=Nc2c(=O)[nH]n3c(C)cc(C)nc23)cc1	-6%	4%	-19%	3%	5%	u
Cc1ccc2c(c1)sc(=NC(=O)C1CC1)n2C	x	2.5µM*	8.5µM*	u	3.5µM*	10%
CC(NC(=O)CCSCc1ccccc1F)c1ccccc1 (centres undefined)	x	18%	u	11%	20%	18%
CCOC(=O)CN1N=C(/C=C/c2ccc(OCC)cc2)CCC1=O	-5%	7%	-15%	-1%	26%	13%
COc1cc(/C=N/NC(=O)c2ccc(-n3cccc3)cc2)ccc1O	29%	-6%	21µM*	0%	-7%	-2%
COc1c(O)cc2c(c1O)C(=O)CC(c1ccccc1)O2 (centres undefined)	x	u	9.5µM*	u	u	15%
CCc1ccc2oc(C(=O)Nc3cccnc3)c(C)c2c1	x	u	2.1µM*	4.1µM*	4µM*	x
SMILES	SMN2 splice enh	NPC1 promoter act	FLuc counter	ELG1 genotoxic	Rab9 promoter act	p53 reactivator
Cn1nc(-c2ccccc2)c(C(=O)Nc2ccc(Cl)cc2)c1Cl	-7%	-5%	1%	3%	-1%	-2%
CCOc1cc(CNCCSc2nnnn2-c2ccccc2)cc(Cl)c1OC	x	x	-13%	x	x	x
C=CCNc1nc2c3ccccc3n(C(C)=O)c2s1	-3%	21%	24µM*	u	23%	u
Cc1ccc(OCCC(=O)OCC(=O)Nc2cc(S(=O)(=O)N(C)C)ccc2C)cc1	0%	-5%	11µM*	2%	-2%	1%
Cc1cc(C)c(NC(=O)CSc2nc3ccccc3c3nc(CCn4cncc4C)nn23)c(C)c1	x	x	-6%	x	x	x
O=C(COc1ccc(Cl)cc1Cl)NC(=S)Nc1ccccc1C(=O)O	x	5%	6.7µM*	4%	12%	6%
Cc1nn(-c2ccc3ccccc3c2)c(=O)c2ccccc12	x	2%	12µM*	u	u	15%
CCCN1Cc2cccc(C(=O)Nc3cc(Cl)ccc3C)c2C1=O	5%	x	-8%	x	x	x
COc1ccc(NC(=O)Cn2nc(-c3ccccc3)c3cnc4ccc(C)cc4c32)cc1	x	x	-2%	x	x	x
O=C(COC(=O)c1ccc(O)cc1)Nc1ccc2c(c1)OCO2	x	x	x	10%	x	9%
COc1ccccc1-c1nc(-c2ccncc2)no1	13µM*	2µM*	6.7µM*	u	2µM*	14%
COc1ccc(/C=N/NC(=O)c2cc(C)n(-c3ccccc3)c2C)cc1OC	17%	-20%	8.5µM*	7%	22%	-4%
CCOC(=O)c1[nH]c2ccccc2c1NC(=O)c1ccc(OC)c(OC)c1	-1%	x	-7%	x	x	x
CSc1ccc(-c2nnn(Cc3ccccn3)n2)cc1	u	4µM*	12µM*	u	2.5µM*	u
O=C(Cn1cc(SCc2ccccc2Cl)c2ccccc21)N1CCOCC1	18µM*	u	12µM*	13%	u	u
COc1c(OC(C)=O)ccc(/C=C/c2ccc3cccc(OC)c3n2)c1[N+](=O)[O-]	23%	22%	12µM*	6%	21%	u
CCOC(=O)c1snc(C(=O)NC2CCCCC2)c1N	x	u	13µM*	8.2µM*	3.5µM*	u
Cc1ccc(N2CCN(c3c(CN4CCCC4)c(=O)oc4ccccc34)CC2)c(C)c1	5%	x	-1%	x	x	x
COc1ccc(-c2csc(-c3cccnc3)n2)cc1C	x	u	7.6µM*	u	2.8µM*	7%
COc1ccc(Br)cc1CNC(=O)c1ccc2nc(C(C)C)oc2c1	x	x	1%	x	x	x
Cc1ccnc(NC(=O)c2oc3ccccc3c2C)c1	x	2.8µM*	1.2µM*	u	2.5µM*	37%
COc1ccc(Cl)cc1C(=O)O/N=C(\N)c1ccc(Cl)cc1	10%	1%	17µM*	11%	-3%	25%
Cc1ccccc1NC(=O)CSc1nc(=O)n(CCN2CCOCC2)c2c1CCC2	x	x	5%	x	x	x
COc1ccccc1CNCC(=O)Nc1ccc(N2CCOCC2)cc1	u	-4%	0%	1%	-14%	5%
